# Source: PubChem BioAssay (Tox21)
# Records with an inconclusive call do not appear. Activity calls are given as the source filed them. Calls follow the shape of the dose curve; as a rule, active = well fitted activation curve with a large enough effect in the signal ratio in the repeat runs, with a control signal flat (not every such curve was filed as active); inconclusive = weak or mixed curves; inactive = flat fitted curve, though single readings scatter; the % refers to the signal ratio.
# Assay: qHTS assay for small molecule activators of the heat shock response signaling pathway (AID 743210)
# Conditions: HeLa HSE-bla reporter, beta-lactamase ratio, 5 h; series mostly up to 62.6 µM
# Excerpt: U.S. Tox21 Program National Center for Advancing Translational Sciences [NCATS] NIH Chemical Genomics Center [NCGC] U.S. Environmental Protection Agency [EPA] National Institutes of Environmental Health Sciences [NIEHS] National Toxicology Program [NTP] U.S. Food and Drug Administration [FDA] Tox21 Assay Overview: Various chemicals, environmental and physiological stress conditions may lead to the activation of heat shock response/ unfolded protein response (HSR/UPR). There are three heat shock transcription factors (HSFs) (HSF-1, -2, and -4) mediating transcriptional regulation of the human HSR. To identify the compounds that activate HSR signaling, HSE-bla HeLa cell line (Invitrogen, Carlsbad, CA, USA) containing a beta-lactamase reporter gene under the control of the heat shock response elements was used to screen the Tox21 10K compound library.
# Tox21 Assay Protocol Summary: The CellSensor HSE-bla HeLa cells (Invitrogen, Carlsbad, CA, USA) were dispensed at 1500 cells/6uL/well into 1536-well black wall/clear bottom plates using a Multidrop combi (Thermo Fisher Scientific, Waltham, MA) dispenser. After the assay plates were incubated at 37 C and 5% CO2 overnight, 23 nL of compounds dissolved in DMSO, positive controls or DMSO only was transferred to the assay plate by a Pintool station (Kalypsys, San Diego, CA). The plates were incubated at 37 C for 5 h. After 1 uL of LiveBLAzerTM B/G FRET substrate was added using a Flying Reagent Dispenser (Beckman Coulter, Indianapolis, IN, USA), the plates were incubated at room temperature for 2.5 h, and fluorescence intensity was measured by an Envision plate reader (PerkinElmer, Shelton, CT).
row,Compound,outcome
1,O=C1CCCC1,inactive
2,COC(=O)c1cccnc1,inactive
3,CN(C)c1ccc(O)c2c1C[C@H]1C[C@H]3[C@H](N(C)C)C(=O)C(C(N)=O)=C(O)[C@@]3(O)C(=O)C1=C2O,inactive
4,CCOC(=O)c1ccc(N)cc1,inactive
5,c1ccc(Oc2ccccc2)cc1,inactive
6,O=C(O)Cn1c(=O)n(Cc2ccc(Br)cc2F)c(=O)c2ccc(Cl)cc21,inactive
7,CCCCCCC=O,inactive
8,CN(C)CCOC(=O)COc1ccc(Cl)cc1,inactive
9,CCNC(=S)NCC,inactive
10,Cc1ccc([N+](=O)[O-])cc1S(=O)(=O)O,inactive
11,CC(=O)c1ccc(O)cc1,inactive
12,COCCCN,inactive
13,OCc1ccccc1,inactive
14,CSc1ccc(Cl)cc1,inactive
15,CC(C)(C)c1cc(Cc2cc(C(C)(C)C)c(O)c(C(C)(C)C)c2)cc(C(C)(C)C)c1O,inactive
16,CC(C)(Oc1ccc(CCNC(=O)c2ccc(Cl)cc2)cc1)C(=O)O,inactive
17,O=C(O)CCCCCCCCC(=O)O,inactive
18,O=C(O)c1ccc(C(=O)O)c(C(=O)O)c1,inactive
19,Cc1ccc2ncccc2c1,inactive
20,CC1(C)NC(=O)NC1=O,inactive

row,Compound,outcome
1,COc1ccc(C)cc1N,inactive
2,COCCOC(=O)c1ccccc1C(=O)OCCOC,inactive
3,CC(C)CC(C)O (stereo not given),inactive
4,c1ccc2c(c1)Cc1ccccc1-2,inactive
5,CC(=O)CCC=C(C)C,inactive
6,NC(=S)NNC(N)=S,inactive
7,COc1ccc(CCC(C)=O)cc1,inactive
8,CCO[Si](CCC#N)(OCC)OCC,inactive
9,CC(C)(C#N)c1cc(Cn2cncn2)cc(C(C)(C)C#N)c1,inactive
10,N#Cc1ccccc1,inactive
11,C=C(C)C(=O)OCC(C)C,inactive
12,CN(C)c1ccc(Cc2ccc(N(C)C)cc2)cc1,inactive
13,O=S(=O)(O)c1ccc(N=Nc2c(O)ccc3cc(S(=O)(=O)O)ccc23)cc1,inactive
14,CCCCCCCCCCCCCCCCO,inactive
15,COc1cc(OC)c(C(=O)CCCN2CCCC2)c(OC)c1,inactive
16,CN1C(=O)CC[C@H]1c1cccnc1,inactive
17,CC(=O)OCc1ccccc1,inactive
18,CCCCCCCC=O,inactive
19,C=CC(=O)OCCC(=O)O,inactive
20,CC(C)CCCCCCCOC(=O)CCCCC(=O)OCCCCCCCC(C)C,inactive
